Laboratory results published in PubChem BioAssay.
Results filed as inconclusive are left out. Active and inactive are the calls of the source.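 Rule for the calls, unless noted: active = Her2 level under about 52% in both replicate screens, with viability over 70% of control (limit read from the data); inconclusive = Her2 under the limit in one screen only, or viability under 70%; inactive = Her2 level above the set limit.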

Legend:
[1] = Her2 expression decrease, cell viability multiplex – SKBR3 breast tumor cells, AlphaScreen, ATP viability, primary screen (AID 461); details: SKBR3 Her2 protein level, 18-24 h, measured here: SKBR3 viability, ATP luminescence, at 10 µM;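 for Her2 level: lower value means less Her2 protein in the cells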;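 for viability: percent of carrier control wells set as 100% viability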
[2] = target: Receptor tyrosine-protein kinase erbB-2 (Homo sapiens) (UniProt P04626); assay: as above; details: 18-24 h, at 10 µM, stronger effect = lower value
Chain of Receptor tyrosine-protein kinase erbB-2 (Homo sapiens) (P04626 whole entry, looked up): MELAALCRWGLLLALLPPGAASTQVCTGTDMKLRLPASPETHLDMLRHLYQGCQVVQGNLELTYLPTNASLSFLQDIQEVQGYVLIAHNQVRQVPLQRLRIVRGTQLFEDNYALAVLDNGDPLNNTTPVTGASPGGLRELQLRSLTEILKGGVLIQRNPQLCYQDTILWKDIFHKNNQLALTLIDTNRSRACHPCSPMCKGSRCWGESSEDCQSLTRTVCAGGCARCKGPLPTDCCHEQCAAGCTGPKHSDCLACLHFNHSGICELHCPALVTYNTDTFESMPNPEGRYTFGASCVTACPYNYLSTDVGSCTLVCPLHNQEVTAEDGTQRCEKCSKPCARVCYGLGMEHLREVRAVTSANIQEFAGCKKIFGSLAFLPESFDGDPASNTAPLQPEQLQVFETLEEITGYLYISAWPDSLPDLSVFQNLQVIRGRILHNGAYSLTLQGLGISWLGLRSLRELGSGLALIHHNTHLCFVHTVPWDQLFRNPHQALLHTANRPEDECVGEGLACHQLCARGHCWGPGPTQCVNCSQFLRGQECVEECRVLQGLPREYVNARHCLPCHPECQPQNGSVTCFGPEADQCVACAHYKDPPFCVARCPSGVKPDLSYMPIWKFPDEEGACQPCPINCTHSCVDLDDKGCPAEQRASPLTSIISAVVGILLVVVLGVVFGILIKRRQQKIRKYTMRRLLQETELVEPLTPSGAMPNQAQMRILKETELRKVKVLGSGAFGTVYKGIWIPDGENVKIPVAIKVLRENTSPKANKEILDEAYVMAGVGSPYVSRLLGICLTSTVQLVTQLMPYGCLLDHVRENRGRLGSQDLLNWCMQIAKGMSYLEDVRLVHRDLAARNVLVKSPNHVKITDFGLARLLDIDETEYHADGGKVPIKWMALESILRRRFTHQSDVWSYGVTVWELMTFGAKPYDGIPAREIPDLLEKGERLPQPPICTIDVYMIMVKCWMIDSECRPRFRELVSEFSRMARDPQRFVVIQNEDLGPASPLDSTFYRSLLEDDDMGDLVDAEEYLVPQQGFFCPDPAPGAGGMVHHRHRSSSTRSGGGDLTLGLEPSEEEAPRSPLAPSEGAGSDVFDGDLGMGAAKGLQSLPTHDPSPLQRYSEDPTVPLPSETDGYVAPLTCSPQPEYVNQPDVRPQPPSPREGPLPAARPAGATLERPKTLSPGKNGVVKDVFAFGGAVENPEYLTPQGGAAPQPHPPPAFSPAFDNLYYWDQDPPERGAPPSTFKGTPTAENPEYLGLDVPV

[3] = reduced viability of SK-BR-3 breast cancer cells – cell-based, 24 h, human, pilot screen (AID 572;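 active = viability at or below 10% of carrier control in both of two separate runs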;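 note: compound exposure lasted between 18 and 24 h rather than exactly 24 h; 100% = carrier-treated control wells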); details: SK-BR-3 viability, CellTiter-Glo luminescence, at 10 µM, stronger effect = lower value
[4] = HUVEC growth inhibition – cell-based, human, primary screen (AID 575;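 active = viability at or below 30% in both replicate assays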;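 note: 100% = median of untreated cell wells with 0.1% DMSO on each plate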); details: HUVEC proliferation, CellTiter-Glo luminescence, 72 h; at 10 µM; stronger effect = lower value
[5] = H69AR cell proliferation blockers – human, duplicate replicates, primary screen (AID 580;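 active = viability at or under a set limit in both replicates, limit being median viability minus 3 SD, cut at about 48% in these data, passing the limit was not always enough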;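 note: 100% = mean luminescence of untreated wells and 0% = no signal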); details: H69AR lung tumor cells viability, ATP luminescence, 72 h; at 10 µM; stronger effect = lower value
[6] = MRP1 drug-resistance reversers in H69AR cells – cell-based, doxorubicin co-treatment, pilot screen (AID 601;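 active = viability loss from added drug above about 55%, and viability with drug at most 40%, in both replicates, limit read from the data, passing the limit was not always enough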); details: CellTiter-Glo, 72 h, at 10 µM; for differential viability (reversal): stronger effect = higher value
[7] = yeast transport mutant growth inhibition pilot in 384-well plates, post-Golgi transport modulator project (AID 636; in the data active = inhibition above about 31%); details: absorbance 615 nm, about 18 h, stronger effect = higher value
[8] = growth suppression of yeast trafficking mutant, preliminary HTS, modulators of trafficking downstream of Golgi apparatus project, 1536-format plate, OD 615 nm (AID 637; in the data active = inhibition above about 30%); details: yeast transport mutant growth, absorbance 615 nm, 18 h; stronger effect = higher value
[9] = S. cerevisiae growth inhibition in permissive medium (OD615), pilot counter-assay for S. cerevisiae lifespan shortening project, permissive growth control (AID 705;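 active = growth inhibition above 25% in both replicates, a cutoff set 3 SD above the mean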); details: OD615, 24 h, at 10 µM, stronger effect = higher value
[10] = S. cerevisiae growth inhibition in restrictive medium, OD615, pilot screen, restrictive growth control, yeast lifespan reduction project (AID 706;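 active = growth inhibition above a set limit, 3 SD over mean compound inhibition, in both replicates, cut at about 43% in these data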;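 note: modified DeaD lifespan yeast strain shifted to restrictive glucose medium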); details: OD615, 48 h, at 10 µM, stronger effect = higher value
[11] = doxorubicin toxicity protection in MRP-1 cells – H69AR cells, CellTiter-Glo, duplicate, MRP-1 activator project, pilot screen (AID 807;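 active = viability increase at or above a cutoff of the median across tested compounds plus 3 SD, cut at about 8.5% in these data, passing the limit was not always enough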;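 note: compound pretreatment 18-22 h then 72 h combined with doxorubicin; 0% = doxorubicin alone and 100% = vehicle without doxorubicin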); details: H69AR viability with doxorubicin, CellTiter-Glo luminescence; at 10 µM; stronger effect = higher value
[12] = viability of HCT116 without oncogenic beta-catenin – human colon tumor cells, pilot screen (AID 823;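 active = cell viability at or below a set limit in both duplicate runs, the limit being the all-compound median minus 4 SD, cut at about 23% in these data, passing the limit was not always enough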;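 note: 0% = wells killed by 20 µM Hyamine and 100% = untreated DMSO cell wells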); details: HCT116 beta-catenin knockout viability, CellTiter-Glo, 60 h; at 10 µM; stronger effect = lower value
[13] = viability of PTEN-null HCT116 cells – cell-based, HCT116 clonal line, CellTiter-Glo, pilot screen (AID 824;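 active = viability at or below 27.92% in each of two runs, the all-compound median minus 4 SD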;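 note: 0% = 20 µM Hyamine control and 100% = vehicle cell control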); details: HCT116 PTEN-deleted viability, 60 h, at 10 µM, stronger effect = lower value
[14] = RAM pathway blockade in budding yeast – dse1pr::URA3 reporter, 5-FOA selection, pilot screen (AID 869;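 active = inhibition over a set limit, the all-compound mean plus 3 SD, in both replicate runs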;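 note: 0% = DMSO wells with no growth and 100% = 10 µM 1-NA-PP1 with full growth; RAM network block rescues cells from 5-FOA so hits raise OD615 growth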); details: S. cerevisiae dse1pr::URA3 5-FOA growth, OD615, 2 d; at 10 µM; stronger effect = higher value; strain carries analog-sensitive mutant Cbk1 kinase
[15] = RAM signaling pathway blockade in yeast – S. cerevisiae, Pdr1DBD-CYC8 efflux-inhibited sensitized strain, primary screen (AID 1298;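 active = RAM network inhibition above 8.4% in each of two replicates, 3 SD over the compound average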;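 note: 0% = DMSO untreated cells without growth and 100% = 10 µM 1-NA-PP1 full growth; higher means more yeast growth rescued from 5-FOA killing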); details: S. cerevisiae cbk1-as DSE1-URA3 strain, 5-FOA growth OD615, 2 d; at 50 µM; stronger effect = higher value
[16] = H69AR cells + 2 uM doxorubicin, measured here: viability with 2 uM doxorubicin, stronger effect = lower value
[17] = H69AR cells, compound alone cytotoxicity

O=C(C(Cc1ccccc1)n1cccc1)N1CCCCCC1 (centres undefined)
95.6%: viability [6, 17]
99%: viability [1]
84.4%: viability [6, 16]
inactive: Her2 level [2] 102% | viability [3] 99% | viability [4] 87.6% | viability [5] 95.6% | differential viability (reversal) ([6]; H69AR cells + 2 uM doxorubicin) 11.2% | inhibition [7] -0.13% | inhibition [8] -6.89% | growth inhibition [9] -11.2% | growth inhibition [10] -7.42% | viability increase [11] -2.42% | viability [12] 95.3% | viability [13] 88% | inhibition [14] 1.68% | RAM network inhibition [15] 2.67%

Cc1ccc(N(C(=O)c2ccncc2)C2C=CS(=O)(=O)C2)cc1 (centres undefined)
103%: viability [6, 17]
97.5%: viability [6, 16]
108%: viability [1]
inactive: Her2 level [2] 110% | viability [3] 108% | viability [4] 101% | viability [5] 103% | differential viability (reversal) ([6]; H69AR cells + 2 uM doxorubicin) 5.2% | inhibition [7] 0.51% | inhibition [8] 7.33% | growth inhibition [9] -8.7% | growth inhibition [10] -14% | viability increase [11] 0.88% | viability [12] 93.8% | viability [13] 98.4% | RAM network inhibition [15] 5.22%

CC1CCC(NC(=O)C2(C)CCC(=O)N2Cc2cccnc2)CC1 (centres undefined)
inactive: Her2 level [2] 114% | viability [3] 97% | viability [4] 102% | viability [5] 78.6% | differential viability (reversal) ([6]; H69AR cells + 2 uM doxorubicin) -8.95% | inhibition [7] 2.18% | inhibition [8] -5.17% | growth inhibition [9] -12.3% | growth inhibition [10] -10.1% | viability increase [11] 1.23% | viability [12] 107% | viability [13] 98.3% | inhibition [14] 0.41% | RAM network inhibition [15] 1.87%
78.6%: viability [6, 17]
87.5%: viability [6, 16]
97%: viability [1]

CCOC(=O)c1cccc(NC(=O)CNS(=O)(=O)c2cccs2)c1
inactive: Her2 level [2] 92% | viability [3] 95.5% | viability [4] 97% | viability [5] 88.3% | differential viability (reversal) ([6]; H69AR cells + 2 uM doxorubicin) -2.06% | inhibition [7] -8.36% | inhibition [8] -5.71% | growth inhibition [9] -0.595% | growth inhibition [10] -4.69% | viability increase [11] 0.66% | viability [12] 102% | viability [13] 97.7% | inhibition [14] 1.43% | RAM network inhibition [15] 0.44%
88.3%: viability [6, 17]
90.4%: viability [6, 16]
95.5%: viability [1]

Cc1cc(C)c(NC(=O)CSc2nc3c(c(=O)n2C)SC(C)C3)c(C)c1 (centres undefined)
93.5%: viability [1]
96.2%: viability [6, 16]
90%: viability [6, 17]
inactive: Her2 level [2] 118% | viability [3] 93.5% | viability [4] 96.7% | viability [5] 90% | differential viability (reversal) ([6]; H69AR cells + 2 uM doxorubicin) -6.17% | inhibition [7] -2.67% | inhibition [8] 10% | growth inhibition [9] -7.85% | growth inhibition [10] -17.5% | viability increase [11] -0.13% | viability [12] 85.7% | viability [13] 77.5% | inhibition [14] 1.58% | RAM network inhibition [15] 4.95%
